Laboratory results as given in PubChem BioAssay (EPA / NIEHS).
Records with an inconclusive call do not appear. The source made the active and inactive calls. How the source made its calls, unless noted: active means hit-call score of the fitted dose curve at least 0.9, where 1 is the maximum; inactive means score below 0.9.

Key:
[1] = read-out: Tumor necrosis factor (Homo sapiens) (UniProt P01375); assay: BSK_LPS_TNFa: BioMAP Diversity Plus: LPS Assay for Tumour Necrosis Factor alpha (TNFa) Biomarker Activity (AID 2283085); details: primary human HUVEC with PBMC; actives raise or lower the signal
How it was run: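 Human umbilical vein endothelial cells co-cultured with PBMC and stimulated with LPS. TNFa was measured by ELISA 24 h after chemical dosing, fitted bidirectionally relative to DMSO.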

[2] = read-out: Vascular cell adhesion molecule 1 (VCAM1), VCAM1 (gene 7412); assay: BSK_LPS_VCAM1: BioMAP Diversity Plus: LPS Assay for Vascular cell adhesion molecule 1 (VCAM1) Biomarker Activity (AID 2283086); details: primary human HUVEC with PBMC; actives raise or lower the signal
How it was run: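 Human umbilical vein endothelial cells co-cultured with PBMC and stimulated with LPS; VCAM-1 measured by ELISA 24 h after dosing. Bidirectional curve fitting against DMSO baseline; cytotoxicity tracked in parallel by SRB total-protein staining.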

CD38, CD38 (gene 952) = assay: BSK_SAg_CD38: BioMAP Diversity Plus: SAg Assay for CD38 Biomarker Activity (AID 2283087); details: primary human HUVEC with PBMC; actives raise or lower the signal
How it was run: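 Human HUVEC plus PBMC co-culture stimulated with superantigen; CD38 measured by ELISA 24 h after chemical dosing. Fluorescence read-out, bidirectional fit against DMSO; cytotoxicity tracked in parallel by SRB and Alamar Blue.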

[3] = read-out: Monocyte Chemoattractant Protein-1 (MCP1), CCL2 (gene 6347); assay: BSK_SAg_MCP1: BioMAP Diversity Plus: SAg Assay for Monocyte Chemoattractant Protein-1 (MCP1) Biomarker Activity (AID 2283090); details: primary human HUVEC with PBMC; actives raise or lower the signal
How it was run: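 MCP-1 levels in the endothelial–PBMC SAg co-culture were quantified by ELISA at 24 h post-dosing; both increases and decreases versus DMSO scored. Cytotoxicity monitored by SRB total protein in parallel cultures.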

[4] = read-out: E-selectin (Homo sapiens) (UniProt P16581); assay: BSK_SAg_Eselectin: BioMAP Diversity Plus: SAg Assay for Eselectin Biomarker Activity (AID 2283091); details: primary human HUVEC with PBMC; actives raise or lower the signal
How it was run: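 Cell-surface E-selectin is read by ELISA at 24 h in the SAg co-culture of HUVEC and PBMC. Curves are fitted in both directions relative to DMSO. Parallel SRB total-protein staining tracks overt toxicity.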

[5] = read-out: Monokine induced gamma interferon (MIG), CXCL9 (gene 4283); assay: BSK_SAg_MIG: BioMAP Diversity Plus: SAg Assay for Monokine induced gamma interferon (MIG) Biomarker Activity (AID 2283092); details: primary human HUVEC with PBMC; actives raise or lower the signal
How it was run: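 Endothelial cells and PBMC were co-cultured, exposed to test chemicals, and sampled 24 h later. MIG was measured by ELISA, and responses were fitted in both directions relative to DMSO.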

[6] = BSK_SAg_PBMCCytotoxicity: PBMC Cytotoxicity Assessment in the BioMAP Diversity Plus: SAg Assay (AID 2283093); details: primary human HUVEC with PBMC;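 further: PBMC viability measured as Alamar Blue reduction fluorescence at 546/580 nm; fitted both ways against DMSO so a hit may be loss or gain of signal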;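 on AC50: PBMC superantigen activated with SEB plus TSST-1 one hour after compound addition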
How it was run: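 Compound added to 75,000 PBMC/well for 1 h; SEB and TSST-1 then added at 20 ng/mL final each; 90 h incubation; Alamar Blue 6 h; read 546/580 nm ex/em. Activity fitted bidirectionally relative to DMSO baseline.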

[7] = read-out: Interleukin-8 (IL8), CXCL8 (gene 3576); assay: BSK_SAg_IL8: BioMAP Diversity Plus: SAg Assay for Interleukin-8 (IL8) Biomarker Activity (AID 2283094); details: primary human HUVEC with PBMC; actives raise or lower the signal
How it was run: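 Human umbilical vein endothelial cells co-cultured with PBMC, stimulated with superantigen; IL-8 measured by ELISA 24 h after chemical dosing. Bidirectional fitting versus DMSO; SRB staining in parallel cultures tracks cytotoxicity.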

[8] = BSK_SAg_Proliferation: Cell Proliferation Assessment in the BioMAP Diversity Plus: SAg Assay (AID 2283095); details: primary human HUVEC with PBMC
How it was run: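 Human umbilical vein endothelial cells co-cultured with PBMC; sulforhodamine B total-protein staining (0.1% SRB after 10% TCA fixation, absorbance 560 nm) at 96 h in sub-confluent culture. Fitted bidirectionally against DMSO.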

[9] = BSK_SAg_SRB: Viability Assessment in the BioMAP Diversity Plus: SAg Assay (AID 2283096); details: primary human HUVEC with PBMC;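 further: cells read one day after compound addition; hits may be either gain or loss of signal compared with DMSO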
How it was run: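 Total protein by sulforhodamine B staining, 24 h after dosing, in HUVEC–PBMC co-culture; DMSO-referenced bidirectional fitting.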

CD69, CD69 (gene 969) = assay: BSK_SAg_CD69: BioMAP Diversity Plus: SAg Assay for CD69 Biomarker Activity (AID 2283089); details: primary human HUVEC with PBMC; actives raise or lower the signal;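 on AC50: cell surface CD69 protein quantified by ELISA with fluorescence detection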
How it was run: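 Primary human vascular co-culture (umbilical vein endothelium with peripheral blood mononuclear cells) exposed to test chemical for 24 h. CD69 levels quantified by fluorescence ELISA; DMSO served as negative control for bidirectional fitting.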

[10] = target: human CYP2B6, CYP2B6 (gene 1555) (UniProt P20813); assay: NVS_ADME_hCYP2B6: NovaScreen (NVS) CYP450-related Enzyme Activity (ADME) Assay for human CYP2B6 (AID 2283101; active means hit-call score of the fitted dose curve at least 0.9, where 1 is the maximum)
Chain of human CYP2B6, CYP2B6 (gene 1555) (P20813 whole entry, looked up): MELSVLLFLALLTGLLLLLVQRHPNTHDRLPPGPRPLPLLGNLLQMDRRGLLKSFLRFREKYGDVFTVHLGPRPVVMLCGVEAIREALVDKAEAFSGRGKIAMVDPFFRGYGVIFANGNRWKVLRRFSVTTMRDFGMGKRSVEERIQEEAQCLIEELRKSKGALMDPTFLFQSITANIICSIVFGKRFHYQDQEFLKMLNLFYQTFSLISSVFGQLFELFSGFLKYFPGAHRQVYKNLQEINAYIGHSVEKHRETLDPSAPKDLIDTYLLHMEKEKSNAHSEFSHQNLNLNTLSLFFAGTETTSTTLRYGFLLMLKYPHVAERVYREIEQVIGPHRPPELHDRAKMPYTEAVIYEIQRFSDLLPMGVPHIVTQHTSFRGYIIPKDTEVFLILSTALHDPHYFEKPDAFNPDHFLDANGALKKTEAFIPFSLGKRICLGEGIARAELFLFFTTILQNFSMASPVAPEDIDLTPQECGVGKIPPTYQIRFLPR
How it was run: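 Cell-free recombinant enzyme assay with a fluorogenic substrate; fluorescence intensity read 1 hour after dosing. Loss of signal relative to acetonitrile negative control indicates inhibition. Primary screen run in duplicate at 10 uM, actives then tested in concentration series.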

[11] = target: human CYP1A2, CYP1A2 (gene 1544) (UniProt P05177); assay: NVS_ADME_hCYP1A2: NovaScreen (NVS) CYP450-related Enzyme Activity (ADME) Assay for human CYP1A2 (AID 2283102; active means hit-call score of the fitted dose curve at least 0.9, where 1 is the maximum;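 further: potency for inhibition since loss of fluorescence marks reduced CYP1A2 activity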)
Chain of human CYP1A2, CYP1A2 (gene 1544) (P05177 whole entry, looked up): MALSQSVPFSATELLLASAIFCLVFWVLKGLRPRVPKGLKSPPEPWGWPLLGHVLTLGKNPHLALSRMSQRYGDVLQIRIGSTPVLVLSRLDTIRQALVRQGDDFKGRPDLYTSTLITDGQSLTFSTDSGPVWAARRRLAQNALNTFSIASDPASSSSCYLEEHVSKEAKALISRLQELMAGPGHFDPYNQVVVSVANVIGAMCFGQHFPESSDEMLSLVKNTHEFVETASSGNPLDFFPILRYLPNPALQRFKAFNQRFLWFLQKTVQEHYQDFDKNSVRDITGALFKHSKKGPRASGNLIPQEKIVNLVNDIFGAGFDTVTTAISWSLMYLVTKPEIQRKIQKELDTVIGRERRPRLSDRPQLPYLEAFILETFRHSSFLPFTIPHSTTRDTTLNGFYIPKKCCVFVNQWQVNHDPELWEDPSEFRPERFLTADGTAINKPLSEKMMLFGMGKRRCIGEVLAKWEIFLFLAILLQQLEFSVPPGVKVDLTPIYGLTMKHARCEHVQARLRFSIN
How it was run: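 Enzyme activity of insect-cell-expressed human CYP1A2 measured by fluorescence 0.5 h after compound addition, relative to acetonitrile. Compounds first tested in duplicate at 10 uM, actives followed up in concentration series.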

[12] = target: human CYP2D6, CYP2D6 (gene 1565) (UniProt P10635); assay: NVS_ADME_hCYP2D6: NovaScreen (NVS) CYP450-related Enzyme Activity (ADME) Assay for human CYP2D6 (AID 2283107; active means hit-call score of the fitted dose curve at least 0.9, where 1 is the maximum)
Chain of human CYP2D6, CYP2D6 (gene 1565) (P10635 whole entry, looked up): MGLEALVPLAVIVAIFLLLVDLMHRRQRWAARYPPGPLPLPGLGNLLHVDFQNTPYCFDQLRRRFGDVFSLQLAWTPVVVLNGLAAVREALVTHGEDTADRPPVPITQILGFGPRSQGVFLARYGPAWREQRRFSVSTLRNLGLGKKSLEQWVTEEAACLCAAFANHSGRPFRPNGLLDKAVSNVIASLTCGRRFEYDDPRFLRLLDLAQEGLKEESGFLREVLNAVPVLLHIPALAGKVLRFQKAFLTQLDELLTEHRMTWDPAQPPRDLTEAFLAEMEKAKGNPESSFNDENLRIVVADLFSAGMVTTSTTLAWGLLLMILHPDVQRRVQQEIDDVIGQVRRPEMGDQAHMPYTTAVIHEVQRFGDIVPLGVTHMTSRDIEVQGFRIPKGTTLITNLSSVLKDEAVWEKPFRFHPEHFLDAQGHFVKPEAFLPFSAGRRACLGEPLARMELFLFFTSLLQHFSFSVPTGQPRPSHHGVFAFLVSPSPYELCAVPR
How it was run: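 Fluorescence readout of recombinant CYP2D6 (insect-cell derived) activity after 1 h incubation with test chemical. Acetonitrile served as baseline, loss-of-signal direction. Single-concentration duplicate screening at 10 uM preceded concentration-response retesting.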

[13] = target: human CYP2C9, CYP2C9 (gene 1559) (UniProt P11712); assay: NVS_ADME_hCYP2C9: NovaScreen (NVS) CYP450-related Enzyme Activity (ADME) Assay for human CYP2C9 (AID 2283108; active means hit-call score of the fitted dose curve at least 0.9, where 1 is the maximum)
Chain of human CYP2C9, CYP2C9 (gene 1559) (P11712 whole entry, looked up): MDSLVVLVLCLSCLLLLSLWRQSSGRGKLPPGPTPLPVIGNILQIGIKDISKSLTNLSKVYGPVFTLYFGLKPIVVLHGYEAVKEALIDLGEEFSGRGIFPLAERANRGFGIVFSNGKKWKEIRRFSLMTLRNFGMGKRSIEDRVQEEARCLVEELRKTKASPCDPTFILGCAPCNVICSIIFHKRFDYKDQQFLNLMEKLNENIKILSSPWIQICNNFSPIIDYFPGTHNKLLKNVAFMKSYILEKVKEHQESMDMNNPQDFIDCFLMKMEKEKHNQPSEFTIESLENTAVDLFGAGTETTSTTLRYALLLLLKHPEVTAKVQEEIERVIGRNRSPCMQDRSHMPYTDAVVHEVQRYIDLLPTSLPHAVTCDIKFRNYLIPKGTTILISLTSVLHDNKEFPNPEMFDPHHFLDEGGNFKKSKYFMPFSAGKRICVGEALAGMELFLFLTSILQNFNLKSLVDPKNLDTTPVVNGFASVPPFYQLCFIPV
How it was run: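 Fluorescence readout of CYP2C9 activity (SF9-expressed human enzyme) at 0.75 h. The primary screen used 10 uM in duplicate, with concentration-response follow-up for actives; acetonitrile was the negative control.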

[14] = target: Cytochrome P450 3A4 (Homo sapiens) (UniProt P08684); assay: NVS_ADME_hCYP3A4: NovaScreen (NVS) CYP450-related Enzyme Activity (ADME) Assay for human CYP3A4 (AID 2283110; active means hit-call score of the fitted dose curve at least 0.9, where 1 is the maximum)
Chain of Cytochrome P450 3A4 (Homo sapiens) (P08684 whole entry, looked up): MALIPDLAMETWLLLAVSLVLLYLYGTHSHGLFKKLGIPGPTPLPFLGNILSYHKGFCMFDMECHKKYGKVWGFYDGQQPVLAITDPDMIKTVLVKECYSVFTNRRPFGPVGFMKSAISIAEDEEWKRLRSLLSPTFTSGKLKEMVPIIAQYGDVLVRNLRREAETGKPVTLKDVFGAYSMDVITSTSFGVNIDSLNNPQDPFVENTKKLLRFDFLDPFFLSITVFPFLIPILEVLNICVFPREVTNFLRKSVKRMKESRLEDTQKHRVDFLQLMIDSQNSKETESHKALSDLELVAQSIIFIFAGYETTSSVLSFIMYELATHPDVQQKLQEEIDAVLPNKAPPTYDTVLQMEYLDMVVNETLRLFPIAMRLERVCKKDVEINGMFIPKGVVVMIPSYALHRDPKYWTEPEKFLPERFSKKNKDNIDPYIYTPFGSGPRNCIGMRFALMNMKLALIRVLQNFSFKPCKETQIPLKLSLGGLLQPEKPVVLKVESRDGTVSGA
How it was run: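 Compounds were first screened in duplicate at 10 uM against recombinant CYP3A4 produced in insect cells, then actives were run in concentration series. Enzyme activity was measured by fluorescence after 0.33 hour, with acetonitrile as baseline.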

[15] = target: Cytochrome P450 2C19 (Homo sapiens) (UniProt P33261); assay: NVS_ADME_hCYP2C19: NovaScreen (NVS) CYP450-related Enzyme Activity (ADME) Assay for human CYP2C19 (AID 2283113; active means hit-call score of the fitted dose curve at least 0.9, where 1 is the maximum;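 further: potency for inhibition seen as loss of fluorescent signal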)
How it was run: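 Compounds first screened in duplicate at 10 uM, then confirmed in concentration series. Insect-cell-expressed human CYP2C19 turned over a fluorogenic substrate, and fluorescence was read after 1 h. Inhibition taken as signal loss relative to acetonitrile.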

CD40, CD40 (gene 958) = assay: BSK_SAg_CD40: BioMAP Diversity Plus: SAg Assay for CD40 Biomarker Activity (AID 2283088); details: primary human HUVEC with PBMC; actives raise or lower the signal
How it was run: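 CD40 is measured by fluorescence ELISA in an endothelial/PBMC primary human co-culture at 24 h post-dose. Fitting is bidirectional, DMSO baseline. Parallel SRB staining (560 nm) flags cytotoxicity.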

Measured: AC50

Chain of E-selectin (Homo sapiens) (P16581 whole entry, looked up): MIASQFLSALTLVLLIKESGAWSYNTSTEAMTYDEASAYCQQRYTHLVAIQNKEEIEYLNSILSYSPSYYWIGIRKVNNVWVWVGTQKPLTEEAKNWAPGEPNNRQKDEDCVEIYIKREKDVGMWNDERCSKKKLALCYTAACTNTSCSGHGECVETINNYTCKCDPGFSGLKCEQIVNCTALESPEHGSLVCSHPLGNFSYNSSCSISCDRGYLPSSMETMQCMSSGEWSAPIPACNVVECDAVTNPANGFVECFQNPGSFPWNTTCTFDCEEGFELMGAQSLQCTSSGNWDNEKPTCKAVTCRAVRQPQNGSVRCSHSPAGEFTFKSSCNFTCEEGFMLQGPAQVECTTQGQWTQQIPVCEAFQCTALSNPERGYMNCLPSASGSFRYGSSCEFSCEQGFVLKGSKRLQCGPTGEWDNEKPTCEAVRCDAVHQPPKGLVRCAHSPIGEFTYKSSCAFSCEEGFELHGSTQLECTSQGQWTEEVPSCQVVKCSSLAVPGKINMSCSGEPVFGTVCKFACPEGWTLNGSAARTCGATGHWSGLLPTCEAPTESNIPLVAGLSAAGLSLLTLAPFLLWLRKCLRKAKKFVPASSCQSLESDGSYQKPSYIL
Chain of Tumor necrosis factor (Homo sapiens) (P01375 whole entry, looked up): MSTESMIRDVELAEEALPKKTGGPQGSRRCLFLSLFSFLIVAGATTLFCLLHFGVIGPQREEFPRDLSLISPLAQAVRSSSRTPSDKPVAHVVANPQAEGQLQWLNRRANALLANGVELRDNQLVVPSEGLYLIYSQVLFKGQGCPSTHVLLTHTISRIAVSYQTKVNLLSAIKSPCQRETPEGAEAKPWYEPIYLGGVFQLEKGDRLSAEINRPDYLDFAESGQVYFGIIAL

C1N2CN3CN1CN(C2)C3
inactive: [1] | [2] | CD38, CD38 (gene 952) | [3] | [4] | [5] | [6] | [7] | [8] | [9]

Nc1ccc(Nc2ccccc2)cc1
active: [2] 7.32 µM | CD38, CD38 (gene 952) 3.97 µM | CD69, CD69 (gene 969) 3.97 µM | [3] 9.88 µM | [4] 2.72 µM | [5] 15.7 µM | [6] 5.36 µM | [7] 8.78 µM | [8] 14 µM | [10] 4.35 µM | [11] 15.1 µM | [12] 13.8 µM | [13] 16.1 µM | [14] 7.5 µM | [15] 6.51 µM
inactive: [9]

O=C(O)CCN(C1(C(=O)NO)CCCC1)S(=O)(=O)c1ccc(Oc2ccc(F)cc2)cc1
inactive: [2] | CD38, CD38 (gene 952) | CD40, CD40 (gene 958) | [3] | [4] | [5] | [6] | [7] | [8] | [9]

C=CCCCCCCCCC(=O)O
inactive: [2] | CD38, CD38 (gene 952) | CD69, CD69 (gene 969) | [3] | [4] | [5] | [6] | [7] | [8] | [9]

O=C1CCCCCN1
inactive: [2] | CD38, CD38 (gene 952) | CD40, CD40 (gene 958) | [3] | [4] | [5] | [6] | [7] | [8] | [9]

COC(=O)CC(=O)OC
inactive: [2] | CD38, CD38 (gene 952) | CD40, CD40 (gene 958) | [3] | [4] | [5] | [6] | [7] | [8] | [9]

CCOCCOCCOCCO
inactive: [2] | CD38, CD38 (gene 952) | CD69, CD69 (gene 969) | [3] | [4] | [5] | [6] | [7] | [8] | [9]

O=C(CCCCCCCCc1cccnc1)N1CCC(C=C(c2ccccc2)c2ccccc2)CC1
active: [2] 15 µM | CD38, CD38 (gene 952) 8.97 µM | CD40, CD40 (gene 958) 8.35 µM | [3] 7.42 µM | [4] 7.71 µM | [5] 8.63 µM | [6] 10.3 µM | [7] 6.46 µM | [8] 6.21 µM | [9] 12.7 µM
